Results on 43 compounds are retold here after PubChem BioAssay AID1259420 (Broad Institute, 2018).

SMILES strings stand for the structures. Values joined by “and” are separate entries in the source; they are usually repeats but may differ in a detail not shown here. Equal entries are not always repeated. The whole screen tested about 1,000 compounds, of which about 250 (25%) were called active. Inconclusive results (about 31%) are left out. The list is a sample of the results. Results with a measured potency or affinity are listed apart. A number with no mark means an inactive call. No rule for the calls is given here.

The nature of this experiment: T. gondii intracellular growth, IFN-gamma absent, dose response, cell-based (AID 1259420).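 Also: host cells were HeLa; final incubation lasted 72 hours.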 The settings on record: Toxoplasma gondii growth in host cells, no IFN-gamma.

With `CC(C)C#Cc1ccc([C@@H]2[C@@H](CO)N(C(=O)c3cccc(F)c3)[C@H]2C#N)cc1`, the max activity (at 19.5 µM unless noted) is -12.4% [at 10 µM].

With `CC(C)CC#Cc1ccc([C@H]2[C@@H](CO)N3C(=O)CN(C(=O)c4cccc(F)c4)C[C@@H]23)cc1`, the max activity (at 19.5 µM unless noted) is 25.4%.

As to `O=C(CC1CC1)N[C@H]1CN(C(=O)c2ccoc2)C[C@@H]2CCCO[C@H]21`, the max activity (at 19.5 µM unless noted) is -10.1% [at 10 µM].

For the compound `CCc1c(C)sc2c1CCN(Cc1nc(-c3cccc(C)c3)oc1C)C2c1ccccc1` (centres undefined), where the note is “at 19.5 µM unless noted”, the max activity was -7.44% [at 0.08 µM].

In the case of `O=C1CNC[C@@H]2[C@@H](c3ccc(C#Cc4cccnc4)cc3)[C@@H](CO)N12`, the max activity was 9.41% (at 2.6 µM) and -13% (at 10 µM).

Consider `CC(C)(O)C#Cc1cccc(-c2n[nH]c(Cc3ccccc3)n2)c1`, for which the max activity (at 19.5 µM unless noted) was 21.1%.

Consider `O=S(=O)(c1ccc2c(c1)CCCC2)N1CCC2(CC1)NCCN=C2NCc1ccc2c(c1)OCO2`, for which the max activity (at 19.5 µM unless noted) was -6.04% [at 0.08 µM].

In the case of `CCc1ccc(S(=O)(=O)N2CCC3(CC2)NCCN=C3NCc2cc(F)cc(F)c2)cc1`, the max activity (at 19.5 µM unless noted) is -11.1% [at 0.08 µM].

Turning to `Cc1cccc(CNC2=NCCNC23CCN(S(=O)(=O)c2ccc4c(c2)CCCC4)CC3)c1`, where the note is “at 19.5 µM unless noted”, the max activity was -9.87%.

Consider `Cc1ccc(CNC2=NCCNC23CCN(S(=O)(=O)c2ccc(Cl)s2)CC3)cc1`, for which, for the setting “at 19.5 µM unless noted”, the max activity is -6.39% [at 2.6 µM].

`CCc1ccccc1-c1cccc(-n2cnnc2)c1`: the max activity (at 19.5 µM unless noted) is 23.8% [at 10 µM].

On to `CCc1cc(C(=O)Nc2ccc(C)cc2-c2cc(C)[nH]n2)c2c(C)noc2n1`, for which, under “at 19.5 µM unless noted”, the max activity is -5.68% [at 5 µM].

For `CN(C)CCN1CCOCC2(CCCN(C(=O)c3ccc4cc[nH]c4c3)C2)C1` (centres undefined), the max activity (at 19.5 µM unless noted) was -5.04% [at 2.6 µM].

As to `COCC1CN(Cc2cc(C)on2)Cc2c1cnn2CC1CC1` (centres undefined), the max activity (at 19.5 µM unless noted) is -5.27% [at 10 µM].

`COc1ccc(-n2c(C)c([N+](=O)[O-])c3ccc(O)cc32)cc1`: the max activity (at 19.5 µM unless noted) was 7.23% [at 1.2 µM].

On to `COc1ccc(S(=O)(=O)N2CCCCN3[C@H](C2)[C@@H](c2ccc(C#CCC(C)C)cc2)[C@@H]3CO)cc1`, for which the max activity (at 19.5 µM unless noted) is 29.4% [at 10 µM].

As for `COCCC(=O)C1Cc2nc(-c3ccccc3)sc2N1CC1CC1` (centres undefined), the max activity (at 19.5 µM unless noted) was -9.12% [at 0.3 µM].

In the case of `O=C(C1CCCCC1)N1C[C@@H]2N[C@H](C1)C2c1ccc(-c2ccccc2F)cc1` (some centres undefined), the max activity (at 19.5 µM unless noted) was 13.7% [at 2.6 µM].

Turning to `C=CCN1C(=O)CC[C@H]2[C@@H]1CCN2S(=O)(=O)CC`, the max activity (at 19.5 µM unless noted) was -17.5% [at 10 µM].

On to `CCCNC(=O)N1C[C@@H]2N[C@H](C1)C2c1ccc(-c2ccc(OC)cc2)cc1` (some centres undefined), for which the max activity (at 19.5 µM unless noted) was 11.6% [at 21 µM].

For the compound `Cc1ccc(CN2CC3CN(Cc4cccc(F)c4)CC3C2)s1` (centres undefined), the max activity (at 19.5 µM unless noted) was -13.6% [at 1.2 µM].

Turning to `Cc1cnc(N2CCC3(CCN(CC4CC4)C3=O)CC2)nc1`, the max activity (at 19.5 µM unless noted) was -10.4%.

Consider `COCC#Cc1ccc([C@@H]2[C@@H](CO)N3C(=O)CN(C(=O)c4ccncc4)C[C@@H]23)cc1`, for which the max activity (at 19.5 µM unless noted) was -8.48% [at 10 µM].

As for `CC(C)[C@H](CO)Nc1nc(Nc2ccc(C(=O)O)c(Cl)c2)c2ncn(C(C)C)c2n1`, the max activity (at 19.5 µM unless noted) is -10.3% [at 10 µM].

In the case of `O=C(NCc1ccccc1)C1CC2(CO1)CN(C(=O)c1ccc(F)cc1)c1ccccc12` (centres undefined), for the setting “at 19.5 µM unless noted”, the max activity is -16.3% [at 10 µM].

Take `O=C1N(CC2CC2)CCC12CCCN(Cc1cncc(Cl)c1)CC2` (centres undefined): where the note is “at 19.5 µM unless noted”, the max activity is -16.7% [at 10 µM].

With `O=C(Nc1ccc(F)cc1)N1CC(=O)N2[C@@H](CO)[C@@H](c3ccc(C4=CCCC4)cc3)[C@@H]2C1`, the max activity (at 19.5 µM unless noted) is 14.9%.

For `N#C[C@@H]1N[C@H](CO)[C@H]1c1ccc(-c2cccc(F)c2)cc1`, under “at 19.5 µM unless noted”, the max activity is 13.1%.

With `CS(=O)(=O)N1CCN(C2CCOCC2)CC(C(=O)O)C1` (centres undefined), for the setting “at 19.5 µM unless noted”, the max activity was -14.9% [at 5 µM].

In the case of `COc1ccc(-c2nc(CN(c3ccccc3OC)S(=O)(=O)c3ccccc3)c(C)o2)cc1`, the max activity (at 19.5 µM unless noted) was -9.94% [at 0.6 µM].

With `CCOc1ccc(-c2nc(CN(c3ccc(OC)cc3)S(=O)(=O)c3cccs3)c(C)o2)cc1`, for the setting “at 19.5 µM unless noted”, the max activity was 18.6% [at 10 µM].

Regarding `CC(C)Oc1ccc(NC(=O)c2nc3c(n2C(C)C)CCN(C(=O)c2ccccc2)C3)cc1`, under “at 19.5 µM unless noted”, the max activity was 12.7% [at 0.08 µM].

Take `CCOC(=O)c1nn(Cc2ccccc2)c2c1CN(C(=O)CN1CC(c3ccccc3)CC1=O)CC2` (centres undefined): the max activity (at 19.5 µM unless noted) was -13.6%.

Turning to `O=C(C1CCOCC1)N1CC(=O)N2[C@@H](CO)[C@@H](c3ccc(C#CC4CCCCC4)cc3)[C@@H]2C1`, for the setting “at 19.5 µM unless noted”, the max activity was 14.6%.

Turning to `CC(C)C#Cc1ccc([C@H]2[C@@H](CO)N3C(=O)CN(C(=O)NC4CCCC4)C[C@H]23)cc1`, for the setting “at 19.5 µM unless noted”, the max activity is -5.62% [at 10 µM].

Turning to `Cc1nc2ccccc2n1CC(O)Cn1c2ccccc2c2ccccc21` (centres undefined), for the setting “at 19.5 µM unless noted”, the max activity is -12.4%.

For the compound `O=C(Cc1cccnc1)N1CC(=O)N2[C@H](CO)[C@H](c3ccc(C#CC4CCCCC4)cc3)[C@H]2C1`, for the setting “at 19.5 µM unless noted”, the max activity was -8.11% [at 0.3 µM].

With `CN(C)C(=O)COCc1cncc2c1CCN(c1ccccn1)C2`, the max activity (at 19.5 µM unless noted) is -8.88% and 11.8%.

For the compound `Cc1ccccc1S(=O)(=O)N1CCCCN2[C@H](C1)[C@H](c1ccc(C#CCN(C)C)cc1)[C@@H]2CO`, where the note is “at 19.5 µM unless noted”, the max activity was 20.9% [at 10 µM].

Regarding `Clc1ccccc1CSc1nc(NC2CCCCC2)c2ccccc2n1`, for the setting “at 19.5 µM unless noted”, the max activity is 12.5%.

`CS(=O)(=O)N1CC(=O)N2[C@H](CO)[C@@H](c3ccc(Br)cc3)[C@H]2C1`: the max activity (at 19.5 µM unless noted) is 4.03%.

On to `COc1cccc(-c2ccc(C3[C@H]4CNC[C@@H]3N4C(=O)NC3CCCCC3)cc2)c1` (some centres undefined), for which, for the setting “at 19.5 µM unless noted”, the max activity was 28.1%.

For `COc1cccc(-c2ccc(C3[C@H]4CNC[C@@H]3N4CC3CCCCC3)cc2)c1` (some centres undefined), the max activity (at 19.5 µM unless noted) was 15.2%.
